For 26 compounds, growth results are on record in PubChem BioAssay (NCI).

What all share (test): NCI-60 one-dose screen, 48 h (100 = growth as untreated, 0 = no growth, -100 = all killed)
Common to all, as to settings: 10 µM unless noted

The subject of assay [1] is DU-145 prostate.
Assay [2] relates to K-562 leukemia.
Assay [3] relates to MALME-3M melanoma.
In assay [4] the test system is MDA-MB-231 breast.
Assay [5] has as its system RXF 393 renal.
In assay [6] the test system is SF-268 CNS.
Assay [7] relates to SF-295 CNS.
For assay [8], the system named is SF-539 CNS.
The subject of assay [9] is UACC-257 melanoma.
The subject of assay [10] is M14 melanoma.

The structures appear in SMILES notation. About 83,000 compounds went through this panel and 20% of them were active in at least one assay; those are over-represented in the sample as a whole.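 Results are percent growth after 48 hours of single-concentration exposure. 100 means growth as in untreated cells, lower positive values show inhibition; negative values down to -100 show cell death.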 A number with no mark means an inactive call. Activity calls are given as the source filed them. How the source made its calls: active means growth percent below 10; inactive means the rest.

As for `COc1ccc(/C=C(/C(=O)N2CCN(Cc3ccccc3)CC2)c2cc(OC)c(OC)c(OC)c2)cc1O`, the growth was 82.3% in assay [1]; 23.1% in assay [2]; 65.8% in [3]; 76.9% in [4]; 62.3% in [5]; 72.6% in assay [6]. Besides, the growth was 82.8% in [7], 55.7% in assay [8], 54.7% in [9] and 38% in assay [10].

Take `NC(=N\N=C\c1ccccc1O)/C(N)=N/N=C/c1ccccc1O`: the growth in assay [1] is 80.1%; in [2], 71.1%; in assay [3], 79%; in assay [4], 83.6%; in assay [5], 106%; in [6], 78.8%. Moreover, the growth in assay [7] was 77.7%; in assay [8], 81.3%; in assay [9], 84.3%; in [10], 79%.

`CN1CCN(C(=O)[C@@]2(C)CC[C@]3(C)CC[C@]4(C)C(=CC[C@@H]5[C@@]6(C)CC[C@H](OC(=O)c7cccnc7)C(C)(C)[C@@H]6CC[C@]54C)[C@@H]3C2)CC1`: the growth in assay [1] is 78.7%; in [2], -24.1% (active); in assay [3], 60.2%; in [4], 48.4%; in assay [5], 60.3%; in assay [6], 85.4%. The growth in assay [7] is 67.8%; in [8] it was 59.8%; in assay [9], 58.6%; in assay [10], 80.7%.

On to `c1ccc(-c2cn3ccnc3c(-c3ccc4c(c3)ncn4C3CCCCC3)n2)cc1`, for which the growth in assay [1] is 97.4%; in [2], 68.9%; in assay [3], 120%; in assay [4], 93.4%; in assay [5], 76.7%; in [6], 98.7%. The growth in assay [7] is 101%; in assay [8], 97.8%; in assay [9] it was 110%; in [10], 98.4%.

On to `Cn1c2c(c3ccc(-c4ccn[nH]4)cc3c1=O)C(=O)c1ccccc1-2`, for which the growth in assay [1] was 15.9%; in [2], 17.7%; in assay [3], 55.8%; in [4], 86.9%; in assay [5] it was 91.5%; in assay [6], 40.8%. In addition, the growth in assay [7] was 20.5%; in assay [8], 37.3%; in assay [9], 103%; in [10], 48.6%.

Turning to `O=C1c2ccccc2C(=O)c2c1oc1c2c(=O)[nH]c2ccc(Cl)cc21`, the growth in assay [1] is -45.4% (active); in assay [2], 12.9%; in assay [3], -51.7% (active); in assay [4], -42.2% (active); in assay [5], -46.3% (active); in [6] it was -31.7% (active). Moreover, the growth in assay [7] was -1.34% (active); in assay [8] it was -28% (active); in assay [9], 18.8%; in [10] it was 10.4%.

On to `COC(=O)c1oc2c(C(=O)/C=C/c3ccc(OC)cc3)c(OCCCN3CCCCC3)ccc2c1C`, for which the growth was 15.4% in assay [1]; -16.2% (active) in assay [2]; -64.4% (active) in [3]; 32.4% in assay [4]; -75.2% (active) in [5]; -2.59% (active) in [6]. Further, the growth is 11.6% in [7], -55.8% (active) in assay [8], 40.1% in [9] and -40.3% (active) in assay [10].

For `O=C(O)COc1ccc2c(=O)c3sc4c(=O)c5ccccc5c(=O)c4c3c(=O)c2c1`, the growth in assay [1] is -89.6% (active); in [2], 24.9%; in [3], -75.4% (active); in assay [4] it was 45.2%; in assay [5], 49.3%; in assay [6] it was 44.7%. Also, the growth in assay [7] was -97% (active); in assay [8], -45.7% (active); in assay [9], -3.61% (active); in assay [10] it was -95.6% (active).

As to `Oc1ccc(CNNc2ccnc3c(O)cccc23)c2cccnc12`, the growth is 43.4% in assay [1]; 9.71% (active) in [2]; 66.7% in assay [3]; 37.4% in [4]; 59.6% in [5]; 37.6% in assay [6]. In addition, the growth in assay [7] is 17.7%; in assay [8] it was 32.2%; in assay [9], 38.3%; in assay [10], 30.9%.

As to `Cc1nc2sc(C(=O)Nc3ccccc3)c(N)c2cc1C(C)O` (stereo not given), the growth in [1] was 18.3%; in assay [2], 16.3%; in [3] it was 64.2%; in [4] it was 51.4%; in assay [5], 12.7%; in assay [6] it was 53.4%. Also, the growth was 21.9% in assay [7], 6.49% (active) in [8], 64% in assay [9] and 16.2% in assay [10].

Turning to `O=C(CCCCCCCCC(=O)Nc1cccc(C2=NCCN2)c1)Nc1cccc(C2=NCCN2)c1`, the growth was 99.8% in [1]; 73.1% in assay [2]; 69.8% in assay [3]; 101% in [4]; 108% in assay [5]; 103% in assay [6]. The growth was 99.9% in assay [7], 108% in assay [8], 95.6% in [9] and 97.1% in [10].

On to `CC(C)CSc1nc(Nc2ccccc2)c(C#N)c(-c2ccc(F)cc2)n1`, for which the growth in [1] was 75.9%; in [2] it was 50.7%; in assay [3], -5.57% (active); in assay [4], -3.62% (active); in assay [5], 2.42% (active); in [6], 37.7%. The growth in assay [7] was 16.2%; in assay [8] it was 22.4%; in assay [9], 66.2%; in assay [10], 31.6%.

`COC(=O)c1nc(-c2ccccc2)oc1S(=O)(=O)n1nc(C)cc1N`: the growth in assay [1] was 92.5%; in assay [2], 3.02% (active); in assay [3], -37.1% (active); in assay [4], 92.7%; in [5], 104%; in [6] it was 83.2%. The growth is 95.4% in assay [7], 76.1% in assay [8], 83.3% in assay [9] and 67.1% in [10].

Turning to `CC(=O)OCC1OC(OC2C(COC(C)=O)OC(OCCC[S-])C(OC(C)=O)C2OC(C)=O)C(OC(C)=O)C(OC(C)=O)C1OC(C)=O.[Au+].c1ccc(CN2[CH-]N(Cc3ccccc3)C(c3ccccc3)=C2c2ccccc2)cc1` (stereo not given), the growth was 26.1% in assay [1]; 4.75% (active) in assay [2]; -8.9% (active) in assay [3]; -34.7% (active) in assay [4]; 25.7% in [5]; 40.1% in [6]. The growth in [7] is 7.32% (active); in assay [8] it was 35.6%; in assay [9], 12.5%; in assay [10], 25%.

Take `COc1ccc2oc(=O)cc(-c3c(C#N)c(N)n4nc(N)c(C#N)c4c3C#N)c2c1`: the growth was 106% in assay [1]; 86.4% in assay [2]; 77.4% in assay [3]; 104% in [4]; 100% in assay [5]; 89.9% in assay [6]. The growth in assay [7] is 103%; in assay [8] it was 98.2%; in assay [9], 107%; in assay [10], 111%.

Regarding `O=C(O)c1cc(N=Nc2ccc(-c3ccc(N=Nc4c(S(=O)(=O)O)cc5ccc(Nc6ccccc6)cc5c4O)cc3)cc2)ccc1O`, the growth in assay [1] is 109%; in assay [2], 91.3%; in assay [3], 86%; in assay [4] it was 98%; in [5] it was 112%; in [6], 93.1%. For the same compound, the growth in [7] is 99.7%; in assay [8] it was 108%; in [9], 107%; in [10], 106%.

Take `Nc1ccc(C(=O)Nc2cccc(C(=O)Nc3ccc4c(O)c(N=Nc5ccc(N=Nc6ccc(S(=O)(=O)O)cc6)cc5)c(S(=O)(=O)O)cc4c3)c2)cc1`: the growth in assay [1] is 107%; in assay [2], 88.1%; in [3], 93.8%; in assay [4], 101%; in assay [5], 109%; in assay [6], 102%. Further, the growth is 104% in assay [7], 102% in [8], 111% in assay [9] and 97.3% in [10].

With `C#C[C@@]1(O)[C@@H](CO)O[C@@H](n2cc(Cl)c3c(N)ncnc32)[C@@H]1O`, the growth was 4.44% (active) in assay [1]; 4.99% (active) in [2]; -19.5% (active) in assay [3]; -6.34% (active) in assay [4]; -33.4% (active) in assay [5]; 15.3% in assay [6]. For the same compound, the growth was -26.8% (active) in assay [7], -54.3% (active) in assay [8], 40.9% in assay [9] and -25.8% (active) in assay [10].

As to `C[C@H](Oc1cc(-c2cnn(C3CCNCC3)c2)cnc1N)c1c(Cl)ccc(F)c1Cl`, the growth in [1] was 77.8%; in [2] it was 5.27% (active); in [3], -38% (active); in assay [4] it was 52.2%; in assay [5], 31.6%; in assay [6], 59%. The growth is 49.7% in [7], 68.3% in assay [8], -45% (active) in assay [9] and -51.9% (active) in assay [10].

`COC(=O)c1cncc(C(=O)Nc2ccc(-n3cnc4ccccc43)cc2)c1`: the growth was 105% in [1]; 94.5% in [2]; 124% in [3]; 94% in assay [4]; 100% in assay [5]; 91.9% in assay [6]. Besides, the growth in assay [7] is 100%; in assay [8], 95.9%; in [9] it was 104%; in assay [10], 102%.

In the case of `CCOC(=O)c1c(C)nc2c(c1N)/C(=C/c1cccs1)C(=O)N2Cc1ccccc1`, the growth in [1] is 62%; in assay [2], 34.7%; in assay [3], 85.1%; in [4], 55.4%; in [5], 40%; in [6], 74.7%. Further, the growth in [7] is 88%; in [8] it was 90.7%; in assay [9] it was 74%; in assay [10] it was 73.8%.

As to `C#Cc1ccccc1NC(=O)c1sc2nc3c(cc2c1N)CCCCCC3`, the growth in assay [1] was 50%; in assay [2] it was 74.5%; in assay [3], 8.8% (active); in assay [4], 5.3% (active); in assay [5], 92.9%; in assay [6] it was 48.5%. The growth was 75.7% in assay [7], 62.2% in assay [8], 96% in assay [9] and 56.5% in assay [10].

Regarding `O=C(Nc1cc(=O)[nH]c(=O)[nH]1)C(Cl)Cl`, the growth in assay [1] was 113%; in [2] it was 99.2%; in assay [3], 96.7%; in assay [4], 102%; in assay [5] it was 106%; in assay [6], 99.9%. The growth in assay [7] was 105%; in assay [8], 106%; in assay [9] it was 96.5%; in assay [10], 106%.

In the case of `CN1CCN(S(=O)(=O)O[C@@H]2C(=O)N(c3cc4c5ccccc5ccc4c4ccccc34)[C@H]2c2ccc(F)cn2)CC1`, the growth in assay [1] is 94.4%; in assay [2], 74.7%; in assay [3], 115%; in assay [4], 38.8%; in [5], 77.6%; in assay [6], 79.7%. The growth in assay [7] was 96.5%; in assay [8], 104%; in assay [9], 88.1%; in assay [10], 90.9%.

On to `COc1ccc(C(=S)c2cc(OC)c(OC)c(OC)c2)cc1OC(=O)CCl`, for which the growth was 9.36% (active) in assay [1]; 10.2% in [2]; 74.2% in assay [3]; 32.9% in [4]; 44.7% in assay [5]; 39.3% in assay [6]. Also, the growth is 14.7% in assay [7], 9.83% (active) in assay [8], 56.7% in [9] and 12.6% in assay [10].

For the compound `Cc1cccc(C)c1NC(=O)CN(CC(C)C)CC(O)COc1ccccc1` (stereo not given), the growth in assay [1] is 111%; in assay [2], 96%; in [3], 103%; in assay [4], 93.5%; in assay [5], 103%; in assay [6], 102%. The growth is 88% in [7], 97.6% in assay [8], 110% in assay [9] and 87.8% in assay [10].
